Values without a mark were called inactive. Calls of active or inactive are those of the source. Cut-off read from the data, not from the text of the source: active = fold change mostly below about -2 (no sharp cut-off); inactive = mostly above about -1.8.
Test: modulation of TERT promoter-driven luciferase – cell-based, luciferase reporter, human, primary screen (AID 1259240)
Details: A2780 TERT promoter luciferase reporter, 16 h; at 20 µM, fold versus average of vehicle-only wells

Compound `COC(=O)CN1C(=O)C(O)(CC(=O)c2ccc(Br)cc2)c2ccccc21` (stereo unspecified) has a fold change of -1.49.

In the case of `Cc1ccc(-c2cc(N)n(S(=O)(=O)c3cccc([N+](=O)[O-])c3)n2)cc1`, the fold change is reported as 1.05.

With `COc1ccc2c(c1)OC13CCCCC1C2C(C(=O)c1ccccc1)C(=O)N3` (stereo unspecified) the fold change was -2.84 (active).

For `Cn1c(=O)c2c(SCC(=O)N3CCCc4ccccc43)nc(-c3ccco3)nc2n(C)c1=O`, the fold change was 1.45.

Compound `CCOC(=O)N1CCC(Nc2c(N(CC)CC)c(=O)c2=O)CC1` has a fold change of 1.22.

`CC(C)CCNC(=O)Cn1c(=O)oc2cc(S(=O)(=O)N3CCc4ccccc43)ccc21` gave a fold change of 1.17.

`Fc1ccccc1Nc1nc2ccccc2n2nnnc12` gave a fold change of 1.5.

For `COc1ccc(-c2csc3nc(-c4ccccc4F)oc(=O)c23)cc1OC`, the fold change was -1.03.

With `CC(C)n1cnc2cc(NCc3ccncc3)ccc21` the fold change was -2.71 (active).

Compound `COc1ccc(Nc2c(-c3cccc(O)c3)nc3ncccn23)cc1` has a fold change of 1.03.

For `COc1ccc2cc(S(=O)(=O)c3ccc(Cl)cc3)c(=O)oc2c1`, the fold change was -2.33 (active).

In the case of `CCOC(=O)Cn1c(=O)oc2cc(S(=O)(=O)NCc3cccs3)ccc21`, the fold change is reported as -1.2.

Work on `Cc1nn(-c2cc(N3CCCCC3)ccc2N)c(=O)c2ccccc12` yielded a fold change of -1.45.

`CCN1C(=O)C(O)(CC(=O)c2ccc(Br)s2)c2ccccc21` (stereo unspecified) showed a fold change of -1.03.

`O=C(NC1CCCC1)c1ccc(CNc2c(NC3CCCC3)c(=O)c2=O)cc1` showed a fold change of 1.06.

In the case of `O=C(O)CSc1ncn(-c2ccccc2)n1`, the fold change is reported as -4.67 (active).

For `CC(CC(=O)NCCc1c[nH]c2ccccc12)CC1=NS(=O)(=O)c2ccccc2N1` (stereo unspecified), the fold change was -1.46.

With `CCOc1ccc(S(=O)(=O)n2c(C)nc3ccccc32)cc1` the fold change was -1.6.

With `CN(C)c1ccc(/C=C2/SC(=S)NC2=O)cc1` the fold change was -4.47 (active).

With `CCN1CCCC1CNC(=O)CN1C(=O)COc2ccc(S(=O)(=O)N3CCC(C)CC3)cc21` (stereo unspecified) the fold change was 1.28.

For `CS(=O)(=O)Nc1ccc(Cl)c2cccnc12`, the fold change was -2.8 (active).
